Source: PubChem BioAssay
ATXN viability = viability counter-screen for ATXN expression inhibitors. S2 cells (HEK-293 line with an ATXN2-luciferase reporter) viability, CellTiter-Fluor protease fluorescence, 24 h. Potency, µM (doses to about 56.7 µM), usual class: cytotoxic. 400,000 tested, 0.49% active. AID 651635; also: potency is read from the fitted curve at half-maximal effect; nearly all actives have a fitted effect of over 40% in size
MCF10A rereplic = inducers of DNA re-replication in MCF 10A breast cells. MCF 10A DNA re-replication, Hoechst nuclear intensity, 48 h. Potency, µM (titrated, usually from 46.1 µM), for the others: top-dose activity, positive = re-replication, usual class: activators. 350,000 tested, 2.9% active; also: potency is read from the fitted curve at half-maximal effect; % of control where 0% means no effect; nearly all actives have a fitted effect of over 50% in size
IL-1B inflam inh = inhibitors of inflammasome signaling (IL-1 beta secretion); activity change, % at 57.5 µM; 360,000 tested, 4.7% active; AID 743279; THP-1 LPS/ATP IL-1B secretion, AlphaLISA, 16 h; stronger effect = lower value; in the data active = activity change below about -50%; inconclusive = mostly about -30% to -49%; also: % is scaled to controls: 0 for no effect and ±100 for the full control effect
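Secreted IL-1B measured by AlphaLISA bead assay after 16 h compound exposure of THP-1 cells; compounds (final up to 57.5 uM) added 1 h before LPS (250 ng/mL) and ATP (1.25 mM) stimulation; lower signal means less secretion.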
SW480 rereplic = DNA re-replication induction in SW480 cells; SW480 DNA re-replication, Hoechst DNA content imaging, 48 h; Potency, µM (series often up to 46.1 µM), without a hit: at the top dose re-replication activation, actives largely listed as activators; 340,000 tested, 1.8% active; also: potency is read from the fitted curve at half-maximal effect; % of control where 0% means no effect; nearly all actives have a fitted effect of over 55% in size
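Image-based read-out: total Hoechst fluorescence of nuclei (405 nm excitation, 500-530 nm emission), with hits raising the fraction of high-intensity nuclei. SW480 colon cells incubated 48 hr with compounds at 37 C.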
ATXN2 expr inh = inhibitors of ATXN2 expression | HEK-293 ATXN2-luciferase reporter, luminescence, 24 h | AID 1745845 | 360,000 tested, 0.72% active | Potency, µM (series often up to 57 µM), without a hit: top-dose activity change, negative = inhibition, usual class: inhibitors; also: potency is read from the fitted curve at half-maximal effect; % is scaled to controls: 0 for no effect and ±100 for the full control effect; nearly all actives have a fitted effect of over 55% in size
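ATXN2-luciferase reporter cells (luciferase flanked by upstream and downstream ATXN2 gene portions) were treated 24 h at 37 °C with compounds at up to 57 uM. SteadyGlo luminescence gave expression; GF-AFC fluorescence gave viability.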
PINK1 expr mod = PINK1 expression modulation | Potency, µM (highest dose often 76.6 µM), for inactives: at the top dose activation (PINK1 increase), hits mostly activators | PINK1 immunofluorescence, high-content cytometry, 24 h | AID 624263 | 410,000 tested, 0.2% active; active = well fitted activation curve with a large enough effect; inconclusive = small, poorly fitted or top-dose-only effect; cell line not stated here; also: potency is read from the fitted curve at half-maximal effect; % of control where 0% means no effect; nearly all actives have a fitted effect of over 65% in size
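Measures PINK1 amount and localization on or inside mitochondria by immunofluorescence. Stable cells get compounds at 5 concentrations for 24 hours before fixation and staining; CCCP controls included.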
* hit, by the source's call; ! = repeats disagree; [ ] = another dose, or the depositor's remark. Most compounds without a hit are left out; they make up all but 7.1% or so of the library. Unless noted, calls follow the shape of the dose curve; as a rule, active = well fitted curve in the direction sought with a large enough effect; inconclusive = small, poorly fitted or top-dose-only effect, or another doubt; inactive = no such curve, though single readings can be large; an effect the other way counts as inactive or inconclusive.

For COc1ccc(NC(=O)Cn2c(=O)ccc3cc(S(=O)(=O)N4CCCC4)ccc32)cc1Cl the results were ATXN viability inactive, ATXN2 expr inh -24% and PINK1 expr mod -1%.
For COc1ccccc1CNc1nc(NCCOc2ccccc2Cl)c2sccc2n1 the results were ATXN viability inconclusive, IL-1B inflam inh -86*, ATXN2 expr inh inconclusive and PINK1 expr mod inconclusive.
For CCCCn1nnnc1C(c1cc2ccccc2o1)N1CCN(c2ccncc2)CC1 (configuration not stated) the results were ATXN viability inconclusive, IL-1B inflam inh -61*, ATXN2 expr inh -35% and PINK1 expr mod 0%.
Screening Cc1cc(C)c2c(=O)n(CC(=O)NC3CCCC3)sc2n1 returned ATXN viability inactive, MCF10A rereplic 21µM*, IL-1B inflam inh -2, SW480 rereplic 26%, ATXN2 expr inh 29% and PINK1 expr mod 0%.
`COc1ccc(C(=O)c2sc(Nc3ccccc3)nc2N)cc1` gave ATXN viability inactive, MCF10A rereplic inconclusive, IL-1B inflam inh -77*, SW480 rereplic inconclusive, ATXN2 expr inh -5% and PINK1 expr mod 3%.
`COC(=O)N1C(=O)[C@@](Cc2ccccc2)(c2ccccc2)N1C(=O)OC` gave ATXN viability inconclusive, MCF10A rereplic inconclusive, IL-1B inflam inh -95*, SW480 rereplic inconclusive, ATXN2 expr inh inconclusive and PINK1 expr mod 2%.
For CCOC(=O)c1ccc(-n2ccnc2)c(NC(=O)c2cccc(Br)c2)c1 the results were ATXN viability inactive, MCF10A rereplic 1%, IL-1B inflam inh 2, SW480 rereplic -1%, ATXN2 expr inh -3% and PINK1 expr mod -1%.
`O=C(C1COc2ccccc2O1)N1CCN(c2nc3ccc(F)cc3s2)CC1` (configuration not stated) gave PINK1 expr mod 0%.
Screening N#CC1=C(N)Oc2n[nH]c(-c3ccccc3)c2C1c1cccnc1 (configuration not stated) returned ATXN viability inactive, MCF10A rereplic 5%, IL-1B inflam inh 0, SW480 rereplic -2%, ATXN2 expr inh -9% and PINK1 expr mod -1%.
O=C1N(c2ccccc2)C[C@@H]2C[C@@H](c3cc4ccccc4o3)N3CCC[C@@]123 was read as ATXN viability inconclusive, MCF10A rereplic inconclusive, IL-1B inflam inh -103*, SW480 rereplic inconclusive, ATXN2 expr inh 0.3µM* and PINK1 expr mod -1%.
Screening COc1ccccc1CN1C[C@@H]2C[C@@H](c3ccc(C)c(C)c3)N3CCC[C@@]23C1=O returned ATXN viability inactive, MCF10A rereplic -8%, IL-1B inflam inh -17, SW480 rereplic 4.1µM*, ATXN2 expr inh -33% and PINK1 expr mod 2%.
Screening CN1CC(c2ccccc2)C2(SC(=S)N(Cc3ccco3)C2=O)C12C(=O)Nc1ccccc12 (configuration not stated) returned ATXN viability inconclusive, MCF10A rereplic 6.5µM*, IL-1B inflam inh -69*, SW480 rereplic inconclusive, ATXN2 expr inh inconclusive and PINK1 expr mod 8%[38.3 µM].
`COC(=O)c1cc2occc2n1CC(=O)Nc1cc(OC)cc(OC)c1` gave ATXN viability inactive, MCF10A rereplic -18%, IL-1B inflam inh -52*, SW480 rereplic -4% and ATXN2 expr inh -9%.
Screening CCOc1ccc(-c2nnc3sc(-c4ccccc4OC)nn23)cc1 returned ATXN viability inactive, MCF10A rereplic -5%, IL-1B inflam inh -14, SW480 rereplic 4%, ATXN2 expr inh -11% and PINK1 expr mod 5%[38.3 µM].
For Cc1cc(C(O)c2ncc(-c3ccccc3C)[nH]2)ccc1F (configuration not stated) the results were ATXN viability inactive, IL-1B inflam inh -3, ATXN2 expr inh 16% and PINK1 expr mod 1%.
For CC(C)Cn1c(/C=N/Nc2nc3ccccc3[nH]2)nc2ccccc21 the results were ATXN viability inconclusive, MCF10A rereplic 10%, IL-1B inflam inh 62, SW480 rereplic inconclusive, ATXN2 expr inh 4.5µM* and PINK1 expr mod 2%.
O=c1c2ccccc2nc(-c2ccccc2)n1Cc1ccc(Cl)cc1 was read as ATXN viability inactive, MCF10A rereplic 18µM*, IL-1B inflam inh -12, SW480 rereplic 10%, ATXN2 expr inh 3% and PINK1 expr mod 0%.
`NNC(=O)COc1ccc(-c2n[nH]c(C(F)(F)F)c2-c2ccc(Br)cc2)c(O)c1` gave ATXN viability inactive, MCF10A rereplic 18µM*, IL-1B inflam inh 19, SW480 rereplic -79%, ATXN2 expr inh -7% and PINK1 expr mod 12%.
CCC1=C(c2ccc(C)cc2)S(=O)(=O)N=C1N1CCC(C(=O)N2CCCCC2)CC1 was read as ATXN viability inactive, ATXN2 expr inh 6% and PINK1 expr mod 0%.
For O=C(CCc1ccccc1)c1nnc(-c2ccccc2)o1 the results were ATXN viability inactive, MCF10A rereplic 0%, IL-1B inflam inh -53*, SW480 rereplic 5%, ATXN2 expr inh 22% and PINK1 expr mod 0%.
Screening CC(C)CCNC(=O)Cn1cc(S(=O)(=O)Cc2ccc(F)cc2)c2ccccc21 returned PINK1 expr mod -1%.
Screening OCC1(Cc2ccc(Cl)cc2)CCN(CCCc2ccccc2)CC1 returned ATXN viability inactive, MCF10A rereplic inconclusive, IL-1B inflam inh -77*, SW480 rereplic 18µM*, ATXN2 expr inh -34% and PINK1 expr mod 1%.
For CC(C)n1nc(C(=O)Nc2cccc(S(=O)(=O)N3CCCCC3)c2)c2ccccc2c1=O the results were ATXN viability inactive, MCF10A rereplic 4%, IL-1B inflam inh 0, SW480 rereplic -34%, ATXN2 expr inh 0% and PINK1 expr mod 4%.
Screening CC(O)CN=c1cc(-c2ccccc2)oc2ccc(Cl)cc12 (configuration not stated) returned ATXN viability inconclusive, MCF10A rereplic inconclusive, IL-1B inflam inh -72*, SW480 rereplic 25%, ATXN2 expr inh -24% and PINK1 expr mod -1%.
For C[n+]1ccc(/C=C/c2c[nH]c3ccc(F)cc23)cc1 the results were ATXN viability inactive, MCF10A rereplic inconclusive, IL-1B inflam inh 31, SW480 rereplic inconclusive, ATXN2 expr inh -18% and PINK1 expr mod 16µM*.
For COc1ccc(NC(=S)N2CCN(Cc3ccccc3)CC2)cc1 the results were ATXN viability inactive, MCF10A rereplic 6%, IL-1B inflam inh 6, SW480 rereplic -2%, ATXN2 expr inh 8% and PINK1 expr mod 0%.
For COCCn1c(SCC(=O)Nc2sccc2C(N)=O)nc2cc(Cl)ccc2c1=O the results were ATXN viability inconclusive, MCF10A rereplic 26%, IL-1B inflam inh -54*, SW480 rereplic 15%, ATXN2 expr inh -22% and PINK1 expr mod 4%.
Cc1cc2oc(=O)c(CC(=O)NCCCO)c(C)c2c2occ(C(C)(C)C)c12 was read as ATXN viability inactive, MCF10A rereplic 20%, IL-1B inflam inh -2, SW480 rereplic 5%, ATXN2 expr inh 5% and PINK1 expr mod 0%.
CCC(C(=O)NCCc1ccc(Cl)cc1)n1ccc2cc(S(=O)(=O)N3CCCCC3)ccc21 (configuration not stated) was read as ATXN viability inconclusive, ATXN2 expr inh -7% and PINK1 expr mod -1%.
